PubChem BioAssay (NCI)
Compounds without any hit were thinned out: in the full panel of roughly 79,000, 15% have a hit. Unmarked numbers belong to inactive results. Active and inactive are the calls of the source. Rule as the data show it: active = growth inhibition above about 70%; inactive = the rest.

Tests used:
[1] = NCI Yeast Anticancer Drug Screen. Data for the rad50 strain (AID 155);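 also: 0% = growth of vehicle-only cultures of the same strain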; details: S. cerevisiae rad50 strain growth inhibition, stronger effect = higher value
How it was run: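 Relative growth inhibition (compound vs vehicle) was measured in yeast with a defined repair-gene alteration.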

[2] = NCI Yeast Anticancer Drug Screen. Data for the mec2-1 strain (AID 157); details: S. cerevisiae mec2-1 strain, stronger effect = higher value
How it was run: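 Readout is yeast growth inhibition, normalised to vehicle-treated controls, in the mec2-1 strain exposed to compound.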

[3] = NCI Yeast Anticancer Drug Screen. Data for the sgs1 mgt1 strain (AID 161);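 also: 0% = growth of cultures given vehicle only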; details: S. cerevisiae sgs1 mgt1 strain, stronger effect = higher value
How it was run: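 Compounds are added to genetically altered yeast, and growth is compared with cultures given vehicle alone to give percent inhibition.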

[4] = NCI Yeast Anticancer Drug Screen. Data for the cln2 rad14 strain (AID 165);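 also: 0% = growth equal to vehicle treated cultures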; details: S. cerevisiae cln2 rad14 strain, stronger effect = higher value
How it was run: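 Relative to vehicle controls, growth inhibition of compound-treated cln2 rad14 yeast was recorded.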

[5] = NCI Yeast Anticancer Drug Screen. Data for the bub3 strain (AID 167); details: S. cerevisiae bub3 mutant strain, stronger effect = higher value
How it was run: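 Screening used yeast with an engineered genetic alteration affecting cell cycle control. Compound-exposed cultures were compared with vehicle cultures, and reduced growth was taken as inhibition.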

[6] = NCI Yeast Anticancer Drug Screen. Data for the mlh1 rad18 strain (AID 175); details: S. cerevisiae mlh1 rad18 strain growth inhibition, stronger effect = higher value
How it was run: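 Test agents were incubated with a yeast strain of defined genotype (DNA damage repair defect). Inhibition of growth was derived by comparison with vehicle-exposed cultures.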

[7] = at 5.0 µM (retest, dose inferred, filed as 0.5)
[8] = at 50.0 µM (retest, dose inferred, filed as 5.0)

| Compound | growth inhibition [1, 7] | growth inhibition [1, 8] | growth inhibition ([1]; at 50.0 µM) | growth inhibition [2, 7] | growth inhibition [2, 8] | growth inhibition ([2]; at 50.0 µM) | growth inhibition [3, 7] | growth inhibition [3, 8] | growth inhibition ([3]; at 50.0 µM) | growth inhibition [4, 7] | growth inhibition [4, 8] | growth inhibition ([4]; at 50.0 µM) | growth inhibition [5, 7] | growth inhibition [5, 8] | growth inhibition ([5]; at 50.0 µM) | growth inhibition [6, 7] | growth inhibition [6, 8] | growth inhibition ([6]; at 50.0 µM) |
| --- | --- | --- | --- | --- | --- | --- | --- | --- | --- | --- | --- | --- | --- | --- | --- | --- | --- | --- |
| CC1CCC(=NNC(N)=O)CC1 (stereo unspecified) | -1% | -6% | 3.9% | -11% | -2% | -10.9% | -1% | -4% | 2.45% | -5% | -1% | 34.9% | -3% | -3% | 9.5% | -1% | -4% | -19.2% |
| O=C(O)CCc1ccc2ccccc2c1 | -2% | 48% | 62.8% | 0% | 38% | 51.4% | 1% | 37% | 37.7% | -4% | 32% | 83.2% (active) | -6% | 18% | 53.7% | -4% | 41% | 88.2% (active) |
| CC(CC(C#CCN(C)C)N(C)C)CC(C)(C)C (stereo unspecified) | 22% | -9% | -5.3% | 1% | -10% | 15.6% | 3% | 5% | 13.3% | 1% | 24% | -7.5% | 7% | 14% | 41.1% | 6% | -5% | 38.6% |
| Cc1ccccc1N=NC(C(=O)c1ccccc1)C(=O)c1ccccc1 | 7% | 94% (active) | 93.2% (active) | -14% | 96% (active) | 94% (active) | 15% | 93% (active) | 92.2% (active) | 3% | 95% (active) | 90% (active) | 5% | 97% (active) | 92.8% (active) | -8% | 97% (active) | 91.8% (active) |
| Cn1c2nc(-[n+]3ccccc3)nc-2c([O-])n(C)c1=O | 1% | 3% | -15.8% | 3% | 7% | -2.25% | -1% | 39% | 2.1% | -2% | 7% | 70% (active) | -1% | 0% | -6.95% | -1% | 8% | -8.75% |
| O=[N+]([O-])c1cccc2nc3ccccc3c(NCCNCCO)c12 | 89% (active) | 98% (active) | 75.3% (active) | 95% (active) | 99% (active) | 51.2% | 90% (active) | 99% (active) | 80.2% (active) | 75% (active) | 98% (active) | 76.8% (active) | 42% | 99% (active) | 10.6% | 89% (active) | 98% (active) | 88% (active) |
| Oc1ccc(-c2ccc3ccccc3c2)cc1 | 2% | 98% (active) | 98.7% (active) | 6% | 97% (active) | 99.3% (active) | -3% | 98% (active) | 99.2% (active) | 3% | 99% (active) | 98.8% (active) | 1% | 98% (active) | 99.2% (active) | -2% | 99% (active) | 99.1% (active) |
| C=C1C(C2(C)C(OC(C)=O)CC(=O)OC(C)(COC(C)=O)C2CC(=O)OC)C(OC=O)C(OC(=O)C(O)C(C)CC)C2(C)C(c3ccoc3)CC(=O)C12O (stereo unspecified) | -15% | -28% | 76.9% (active) | -5% | -16% | 68.7% | 4% | -32% | 57.5% | -6% | 0% | 81.5% (active) | -36% | -23% | 79.8% (active) | -2% | -53% | 90% (active) |
| CCN(CC)C(=O)CCCC1CCCCC1 | 1% | 23% | 45.6% | -3% | 4% | 13.2% | 0% | 20% | 66.5% | 0% | 11% | -9% | 6% | 25% | 44% | 1% | 7% | 26.9% |
| CN1CCN(CCCCN2c3ccccc3Sc3ccc(C(=O)c4ccccc4)cc32)CC1 | 25% | 27% | 75.6% (active) | 26% | 34% | 22.8% | 27% | 2% | 87.2% (active) | 30% | 18% | -9.8% | 36% | 25% | 22% | 32% | 37% | 60.2% |
| Cc1ccccc1P(=O)(c1ccccc1C)c1ccccc1C | 16% | 31% | 0.55% | 16% | 28% | 12.9% | 10% | 42% | 13.1% | 11% | 51% | 32.6% | 24% | 24% | 32.5% | 15% | 45% | 4.35% |
| NC(c1ccccc1)P(=O)(OCc1ccc([N+](=O)[O-])cc1)OCc1ccc([N+](=O)[O-])cc1 (stereo unspecified) | 15% | 15% | 57.2% | -4% | -4% | 33.6% | -3% | -3% | 72.3% (active) | 11% | 11% | 35.6% | 6% | 6% | 36.9% | 14% | 14% | 33.4% |
| COC(=O)/N=C/CCC(O)NC(=O)OC (stereo unspecified) | 1% | 1% | 40.3% | -20% | 2% | 1.85% | 2% | -2% | -3.15% | -1% | 3% | 46.5% | -2% | -3% | -18.8% | -9% | 4% | 11.7% |
| O=[N+]([O-])c1ccc(/C=N/O)o1 | 20% | 98% (active) | 98.2% (active) | 6% | 99% (active) | 99.5% (active) | 5% | 99% (active) | 99.2% (active) | 49% | 98% (active) | 89% (active) | 13% | 99% (active) | 99.6% (active) | 44% | 99% (active) | 99% (active) |
| CC(C)(C)c1ccc2c(c1)CNCCNCc1cc(C(C)(C)C)ccc1OCC1(CO2)COc2ccc(C(C)(C)C)cc2CNCCNCc2cc(C(C)(C)C)ccc2OC1 | 99% (active) | 92% (active) | 89% (active) | 99% (active) | 94% (active) | 90% (active) | 99% (active) | 92% (active) | 92.2% (active) | 99% (active) | 92% (active) | 89.5% (active) | 98% (active) | 91% (active) | 89% (active) | 98% (active) | 92% (active) | 88.2% (active) |
| CC1=Cc2cc3[n-]c(cc4nc(cc5[n-]c(cc1n2)cc5C)C(C)=C4CCC(=O)O)c(CCC(=O)O)c3C.[Pd+2] | 0% | 72% (active) | 15.1% | 2% | 55% | 26% | 0% | 80% (active) | 12.2% | -11% | 61% | 62.8% | -3% | 69% | 7.7% | -1% | 73% (active) | 10.6% |
| O=C(Nc1ccc(S(=O)(=O)NC2CCCCC2)cc1)OC1CCCCCCC1 | 69% | 74% (active) | 72% (active) | 99% (active) | 81% (active) | 53.2% | 72% (active) | 40% | 77.6% (active) | 12% | 75% (active) | 75% (active) | 92% (active) | 79% (active) | 67% | 90% (active) | 58% | 76.7% (active) |
